Measurements taken from PubChem BioAssay (NCI).
The panel holds about 83,000 compounds, 20% with a hit somewhere; the sample as a whole holds those more often.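 Growth was measured after 48 h exposure to one concentration of compound in 96-well plates. Values under 10 count as active.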 Values without a mark were called inactive. Active and inactive are the calls of the source.

Key:
Test in all cases: NCI-60 one-dose screen, 48 h (100 = growth as untreated, 0 = no growth, -100 = all killed)
Conditions in all cases: 10 µM
HCT-15 colon = system: HCT-15 colon
HT29 colon = system: HT29 colon
SNB-75 CNS = system: SNB-75 CNS
SNB-19 CNS = system: SNB-19 CNS
U251 CNS = system: U251 CNS
PC-3 prostate = system: PC-3 prostate
SK-MEL-5 melanoma = system: SK-MEL-5 melanoma
UACC-62 melanoma = system: UACC-62 melanoma
LOX IMVI melanoma = system: LOX IMVI melanoma
SK-MEL-28 melanoma = system: SK-MEL-28 melanoma
SK-MEL-2 melanoma = system: SK-MEL-2 melanoma
EKVX NSCLC = system: EKVX NSCLC
SN12C renal = system: SN12C renal
UO-31 renal = system: UO-31 renal
TK-10 renal = system: TK-10 renal
ACHN renal = system: ACHN renal
CAKI-1 renal = system: CAKI-1 renal
A498 renal = system: A498 renal
CCRF-CEM leukemia = system: CCRF-CEM leukemia
MOLT-4 leukemia = system: MOLT-4 leukemia

Compound | growth (HCT-15 colon) | growth (HT29 colon) | growth (SNB-75 CNS) | growth (SNB-19 CNS) [%] | growth (U251 CNS) | growth (PC-3 prostate) [%] | growth (SK-MEL-5 melanoma) | growth (UACC-62 melanoma) | growth (LOX IMVI melanoma) | growth (SK-MEL-28 melanoma) | growth (SK-MEL-2 melanoma) [%] | growth (EKVX NSCLC) | growth (SN12C renal) [%] | growth (UO-31 renal) | growth (TK-10 renal) | growth (ACHN renal) | growth (CAKI-1 renal) | growth (A498 renal) | growth (CCRF-CEM leukemia) | growth (MOLT-4 leukemia)
CC(C1=C(CN(C(=O)Cc2cn(-c3ccccc3)nc2-c2ccc(Cl)cc2)C(C)C)Cc2ccccc21)c1ccccn1 (stereo not drawn) | 54.2% | 32.9% | 80.7% | 76.9 | 67.6% | 41.7 | 46.1% | 63.6% | 69.2% | 91.9% | 53 | 41% | 77 | 27.4% | 70.3% | 60.4% | 40.9% | 50.6% | 53.3% | 29.3%
O=C1CSC(=S)N1/N=C/c1ccc(Cl)s1 | 97.9% | 110% | 111% | 97.7 | 99.3% | 98.1 | 97% | 100% | 88.5% | 107% | 98.6 | 101% | 95.8 | 79.3% | 118% | 98.4% | 100% | 103% | 98.6% | 102%
CCN(CC)CCCC(Nc1c2ccc(Cl)cc2nc2ccc(OC)cc12)c1ccc(F)cc1 (stereo not drawn) | 1.06% (active) | 5.7% (active) | 93.3% | 45.7 | -29% (active) | 73 | -95.7% (active) | 109% | -73.2% (active) | -83.5% (active) | 116 | 40.2% | 25.7 | -43.3% (active) | -59.6% (active) | -58.9% (active) | 87.6% | 59.5% | -18.5% (active) | 2.74% (active)
Oc1cccc(-c2nc3sccn3c2-c2ccncn2)c1 | 93.2% | 54.8% | 39.4% | 111 | 114% | 84.6 | 90.6% | 14.5% | 36.2% | 33.9% | 83.7 | 92.8% | 92.1 | 76.8% | 123% | 97.8% | 69.8% | 119% | 94.1% | 101%
COc1cc(-c2nc3ccccc3o2)cc(CN2CCCCC2)c1O | 41.4% | 87.2% | 57.6% | 83.3 | 47.5% | 41.8 | -83.3% (active) | -15.3% (active) | -18.6% (active) | 59.5% | 89.3 | 66.5% | 62.1 | 43.9% | 129% | 64.8% | 85.2% | 55.2% | – | –
CCC(=O)OC1CCC2C3CCC(=O)OC3C(C)(CCC(=O)O)CC12C (stereo not drawn) | 24.2% | 4.42% (active) | -1.91% (active) | 62.8 | 28.3% | 31.4 | -83.5% (active) | 45.9% | 30.9% | 59.8% | 12.7 | 8.81% (active) | 55.5 | 47.1% | 47% | 43.9% | -4.08% (active) | -71.5% (active) | -14.8% (active) | -0.59% (active)
NC(=O)c1cccc(-n2ccc3cc(NC(=O)Nc4ccc(Cl)c(C(F)(F)F)c4)ccc32)n1 | 56.6% | 61.9% | 47.5% | 71 | 56.5% | 53.4 | 78.3% | 70.9% | 76.9% | 79.4% | 97.2 | 57.7% | 73.4 | 77.3% | 83.7% | 71.3% | 61% | 56.9% | 62.5% | 52%
